Read-out in experiment [1]: E-selectin (Homo sapiens) (UniProt P16581)
As to the kind of experiment: BSK_SAg_Eselectin: BioMAP Diversity Plus: SAg Assay for Eselectin Biomarker Activity (AID 2283091). To be noted: primary human HUVEC with PBMC; actives raise or lower the signal. The method in brief:
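E-selectin ELISA readout at 24 h post-dosing in human umbilical vein endothelial cell/PBMC co-culture; gain or loss of signal fitted relative to DMSO baseline.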

Read-out in experiment [2]: Monokine induced gamma interferon (MIG), CXCL9 (gene 4283)
As to the kind of experiment: BSK_SAg_MIG: BioMAP Diversity Plus: SAg Assay for Monokine induced gamma interferon (MIG) Biomarker Activity (AID 2283092). To be noted: primary human HUVEC with PBMC; actives raise or lower the signal. Summed up:
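ELISA readout of MIG/CXCL9; primary human umbilical vein endothelial cells co-cultured with peripheral blood mononuclear cells; 24 h post-dose; gain/loss fit vs DMSO baseline.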

Experiment [3] can be described thus: BSK_SAg_PBMCCytotoxicity: PBMC Cytotoxicity Assessment in the BioMAP Diversity Plus: SAg Assay (AID 2283093).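 Also: PBMC viability measured as Alamar Blue reduction fluorescence at 546/580 nm; fitted both ways against DMSO so a hit may be loss or gain of signal.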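 As to AC50: PBMC superantigen activated with SEB plus TSST-1 one hour after compound addition.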 The settings on record: primary human HUVEC with PBMC. Summed up:
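Alamar Blue reduction (6 h, 546/580 nm) reports PBMC cytotoxicity after 90 h superantigen activation (SEB, TSST-1; 20 ng/mL final each) with 1 h compound pre-treatment. Gain or loss of signal fitted versus DMSO.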

Read-out in experiment [4]: Interleukin-8 (IL8), CXCL8 (gene 3576)
The experiment is described as follows: BSK_SAg_IL8: BioMAP Diversity Plus: SAg Assay for Interleukin-8 (IL8) Biomarker Activity (AID 2283094). The settings on record: primary human HUVEC with PBMC; actives raise or lower the signal. The method in brief: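 Chemicals were dosed onto a human endothelial–PBMC co-culture, and IL-8 was quantified by ELISA after 24 h. Both increases and decreases were fitted relative to DMSO.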

Experiment [5] can be described thus: BSK_SAg_Proliferation: Cell Proliferation Assessment in the BioMAP Diversity Plus: SAg Assay (AID 2283095).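 Also: relative cell number as total protein by SRB absorbance in sub-confluent culture.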 To be noted: primary human HUVEC with PBMC. The method in brief: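 Absorbance of sulforhodamine B at 560 nm reports total protein in a human vascular endothelial/PBMC co-culture after 96 h chemical exposure. Gain or loss of signal is fitted in both directions against DMSO.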

Experiment [6] can be described thus: BSK_SAg_SRB: Viability Assessment in the BioMAP Diversity Plus: SAg Assay (AID 2283096).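 Also: cells read one day after compound addition; hits may be either gain or loss of signal compared with DMSO.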 The settings on record: primary human HUVEC with PBMC. The method in brief: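 This overt-cytotoxicity endpoint quantifies protein in human endothelial/PBMC co-cultures at 24 h using SRB absorbance (560 nm) after trichloroacetic acid fixation. Values reflect signal change from the DMSO negative control, fitted bidirectionally.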

Activity calls are given as the source filed them. The calls were made as follows: active = hit-call score of the fitted dose curve at least 0.9, where 1 is the maximum; inactive = score below 0.9.

Sequence of E-selectin (Homo sapiens) (P16581 whole entry, looked up): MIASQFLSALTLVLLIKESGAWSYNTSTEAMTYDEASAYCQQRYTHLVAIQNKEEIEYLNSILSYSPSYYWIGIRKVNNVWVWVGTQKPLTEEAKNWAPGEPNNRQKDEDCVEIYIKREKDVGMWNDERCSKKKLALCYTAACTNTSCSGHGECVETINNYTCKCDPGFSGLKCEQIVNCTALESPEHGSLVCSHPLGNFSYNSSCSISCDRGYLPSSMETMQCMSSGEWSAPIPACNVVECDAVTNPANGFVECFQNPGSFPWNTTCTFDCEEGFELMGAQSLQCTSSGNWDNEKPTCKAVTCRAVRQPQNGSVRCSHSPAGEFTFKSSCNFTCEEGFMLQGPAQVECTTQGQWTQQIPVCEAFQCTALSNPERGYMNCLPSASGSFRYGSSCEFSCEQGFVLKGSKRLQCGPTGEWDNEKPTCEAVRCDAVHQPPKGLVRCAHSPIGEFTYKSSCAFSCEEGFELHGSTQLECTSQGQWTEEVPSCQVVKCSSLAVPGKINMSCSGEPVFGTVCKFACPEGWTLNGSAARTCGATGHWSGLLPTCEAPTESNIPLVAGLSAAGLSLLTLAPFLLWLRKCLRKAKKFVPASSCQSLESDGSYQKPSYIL

As for `O=C(O)CCCCC(=O)O`, the outcome in experiment [1], in experiment [2], in experiment [3], in experiment [4] and in experiment [5] was inactive.
Turning to `c1cc(-c2ccncc2)ccn1`, the result in experiment [1], in experiment [2], in experiment [3], in experiment [4], in experiment [5] and in experiment [6] was inactive.
On to `C1CCC(SSC2CCCCC2)CC1`, for which the AC50 in experiment [1] was 32.7 µM (active); in experiment [3] it was 16.1 µM (active); in experiment [5], 15 µM (active). In addition, the outcome in experiment [2] and in experiment [4] was inactive.
On to `Cc1ccccc1Cl`, for which the result in experiment [1], in experiment [2], in experiment [3], in experiment [4] and in experiment [5] was inactive.
For `Cc1ccc(N(C)C)cc1`, the result in experiment [1], in experiment [2], in experiment [3], in experiment [4] and in experiment [5] was inactive.
For `CN[C@H]1CC[C@@H](c2ccc(Cl)c(Cl)c2)c2ccc(S(N)(=O)=O)cc21`, the AC50 in experiment [1] was 20 µM (active); in experiment [2] it was 31.2 µM (active); in experiment [3] it was 20.5 µM (active); in experiment [4], 13.8 µM (active); in experiment [5], 12.4 µM (active); in experiment [6], 28.8 µM (active).
On to `CCCCCCCC=O`, for which the outcome in experiment [1], in experiment [2], in experiment [3], in experiment [4] and in experiment [5] was inactive.
Take `CC(CO)OC(C)CO` (stereo unspecified) (tested in a mixture with another compound): the result in experiment [1], in experiment [2], in experiment [3], in experiment [4], in experiment [5] and in experiment [6] was inactive.
Regarding `COC(=O)c1ccc(O)cc1`, the result in experiment [1], in experiment [2], in experiment [3], in experiment [4], in experiment [5] and in experiment [6] was inactive.
For the compound `Oc1ccc2ccccc2c1N=Nc1ccccc1`, the AC50 in experiment [1] is 4.27 µM (active); in experiment [5] it was 12.2 µM (active). The outcome in experiment [2], in experiment [3] and in experiment [4] was inactive.
As to `COCCOCCOC`, the result in experiment [1], in experiment [2], in experiment [3], in experiment [4] and in experiment [5] was inactive.
Take `CN1CCCC1=O`: the outcome in experiment [1], in experiment [2], in experiment [3], in experiment [4] and in experiment [5] was inactive.
On to `Cc1ccc(Cl)cc1`, for which the result in experiment [1], in experiment [2], in experiment [3], in experiment [4] and in experiment [5] was inactive.
For the compound `Cc1nc(C)nc(N2C[C@@H](C)N(c3ccnc([C@@H](C)O)n3)[C@@H](C)C2)n1`, the outcome in experiment [1], in experiment [2], in experiment [3], in experiment [4] and in experiment [5] was inactive.
Take `COCCOC[C@H](CC1(C(=O)NC2CCC(C(=O)O)CC2)CCCC1)C(=O)Oc1ccc2c(c1)CCC2` (stereo partly specified): the outcome in experiment [1], in experiment [2], in experiment [3], in experiment [4] and in experiment [5] was inactive.
Regarding `CCCCCCCCCCC`, the result in experiment [1], in experiment [2], in experiment [3], in experiment [4], in experiment [5] and in experiment [6] was inactive.
On to `Cc1ccc(C(C)C)c(O)c1`, for which the outcome in experiment [1], in experiment [2], in experiment [3], in experiment [4], in experiment [5] and in experiment [6] was inactive.
As for `C[C@]12C=CC(=O)C=C1CC[C@@H]1[C@@H]2C(=O)C[C@@]2(C)[C@H]1CC[C@]2(O)C(=O)CO`, the result in experiment [1], in experiment [2], in experiment [3], in experiment [4] and in experiment [5] was inactive.
Regarding `NC(=O)Cn1c(=O)cc(CCN2CCN(c3nccc4sccc34)CC2)c2ccc(F)cc21`, the outcome in experiment [1], in experiment [2], in experiment [3], in experiment [4] and in experiment [5] was inactive.
For `C=CCc1ccc(O)c(OC)c1`, in experiment [1], the half-maximal activity concentration (AC50) was 4.26 µM (active). For the same compound, the outcome in experiment [2], in experiment [3], in experiment [4] and in experiment [5] was inactive.
As to `O=c1c(O)c(-c2ccc(O)c(O)c2)oc2cc(O)cc(O)c12`, the outcome in experiment [1], in experiment [2] and in experiment [4] was inactive. Besides, the AC50 was 13 µM (active) in experiment [3] and 28.6 µM (active) in experiment [5].
As for `Cc1ccc(C)c(C)c1`, the outcome in experiment [1], in experiment [2], in experiment [3], in experiment [4] and in experiment [5] was inactive.
In the case of `CCCCCCCCCCCCCO`, the AC50 is 36.4 µM (active) in experiment [1], 33.2 µM (active) in experiment [3] and 38 µM (active) in experiment [4]. For the same compound, the outcome in experiment [2] and in experiment [5] was inactive.
In the case of `CC1(C)NC(=O)NC1=O`, the result in experiment [1], in experiment [2], in experiment [3], in experiment [4] and in experiment [5] was inactive.
`O=c1[nH]cc(F)c(=O)[nH]1`: the result in experiment [1], in experiment [2], in experiment [3] and in experiment [4] was inactive. Further, the AC50 in experiment [5] is 2.48 µM (active).
Consider `C[Si]1(C)O[Si](C)(C)O[Si](C)(C)O[Si](C)(C)O1`, for which the result in experiment [1], in experiment [2], in experiment [3], in experiment [4] and in experiment [5] was inactive.
On to `OC[C@@H](O)[C@@H](O)[C@H](O)[C@H](O)CO`, for which the result in experiment [1], in experiment [2], in experiment [3], in experiment [4] and in experiment [5] was inactive.

The values are drawn from PubChem BioAssay (EPA / NIEHS).
